# Pf growth 48h: P. falciparum growth inhibition at 48 hours (one generation); P. falciparum luciferase growth in erythrocytes, 48 h; Potency, µM (series often up to 28.7 µM), without a hit: at the top dose activity change, negative = inhibition, usual class: inhibitors; 5.9% of 310,000 active; AID 504832; active = well fitted inhibition curve with a large enough effect; inconclusive = small, poorly fitted or top-dose-only effect, or another doubt; inactive = no such curve, though single readings can be large or run the other way; also: potency is read from the fitted curve at half-maximal effect; % is scaled to controls: 0 for no effect and ±100 for the full control effect
#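 Growth was read as firefly luciferase luminescence after a 48 h, 37 C, 5% CO2 exposure of compounds to reporter-bearing P. falciparum cultures (0.1% parasitemia, 2% hematocrit final) in Albumax-supplemented RPMI 1640.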
# CHX counter: counter-screen hit for Shiga toxin inhibitors, cycloheximide. cell reporter, cycloheximide protein synthesis inhibition counterscreen. max response, %. 12% of 300,000 active; in the data active = max response mostly above about 13%, no sharp cut-off; inactive = mostly below about 14%; also: read at 38.3 µM for the half of the compounds with a filed dose; 0% is about no effect
# NS1 function inh: influenza NS1 inhibition | Potency, µM (series often up to 46.1 µM), inactives show at the top dose activity, positive = more growth | 0.4% of 270,000 active; also: potency is read from the fitted curve at half-maximal effect; actives are rising curves; nearly all actives have a fitted effect of over 50% in size
#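 S. cerevisiae expressing influenza A NS1, grown in glucose, washed, then diluted 1:100 into pH 6.0 -URA galactose medium with 23 nl compound. Growth recovery read as OD600; NS1-free strain serves as control.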
# Pf growth 96h: inhibits malaria parasite growth, 96 h | Potency, µM (doses to about 28.7 µM), for inactives: top-dose activity change, negative = inhibition, most hits filed as inhibitors | P. falciparum luciferase reporter growth, 96 h | 6.9% of 320,000 active | AID 504834; active = well fitted inhibition curve with a large enough effect; inconclusive = small, poorly fitted or top-dose-only effect, or another doubt; inactive = no such curve, though single readings can be large or run the other way; also: potency is read from the fitted curve at half-maximal effect; % is scaled to controls: 0 for no effect and ±100 for the full control effect
#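 Two parasite generations (96 h, 37 C, 5% CO2) of compound exposure in infected erythrocytes (0.05% parasitemia, 2% hematocrit). Luciferase-reporter P. falciparum; decreased luminescence indicates inhibited growth, aimed at apicoplast-acting delayed death.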
# SARS PLpro yeast: inhibitors of SARS-CoV papain-like protease in yeast | S. cerevisiae expressing SARS-CoV PLpro, growth rescue | Potency, µM (top dose mostly 32.9 µM), for the others: at the top dose activity, positive = growth rescue, usual class: activators | 0.19% of 330,000 active | AID 485353; also: potency is read from the fitted curve at half-maximal effect; 0% is about no effect; nearly all actives have a fitted effect of over 55% in size
# Shiga toxin inh: Shiga toxin inhibition; Vero cells, Shiga toxin protein synthesis inhibition reporter; inhibition, % at 38.7 µM; 9.2% of 290,000 active; in the data active = inhibition mostly above about 28%, no sharp cut-off; inactive = mostly below about 43%; also: 0% is about no effect
# Starred values were filed as active, the others as inactive; i = inactive; ? = inconclusive; . = not tested or not shown; + = active, no number. In the library only some 21% were active in any assay of this set; here they are far more common. Unless noted, calls follow the shape of the full dose curve.
SMILES,Pf growth 48h,CHX counter,NS1 function inh,Pf growth 96h,SARS PLpro yeast,Shiga toxin inh
CCCCn1c(=O)[nH]c(=O)c2c1nc(-c1ccccn1)n2CC,-3%,-2,-7%,-28%,2%,-11
COc1ccc(/C=C/C2=CCN(Cc3ccc(OC)cc3)CC2)cc1,-25%,-4,.,?,-2%,-8
COc1ccc(-c2cc(C(=O)Nc3ccc(C)cc3)no2)cc1,10%,0,-1%,18%,.,3
CCOC(=O)c1c(C)nc(C)c(C(=O)OCC)c1-c1ccco1,15%,-2,2%,-1%,1%,8
N#CCSc1nnc2ccc3ccccc3n12,41%,13*,-5%,27%,-1%,+
O=C(NCCO)c1ccc2nc(-c3ccco3)c(-c3ccco3)nc2c1,-1%,23,1%,.,-11%,-16
COc1ccc(NC(=S)NC2CC3CCC2C3)c(OC)c1 (centres undefined),?,7,-9%,?,1%,5
COc1cccc(OC)c1C(=O)Oc1ccc2c(c1)O/C(=C\c1ccncc1)C2=O,?,-2,21%,-70%,0%,-6
O=C(COC(=O)c1ccc(F)cc1Cl)NC1CCCCCCC1,.,.,.,.,-12%,.
COc1ccccc1CNC(=O)c1c(-c2ccccc2Cl)noc1C,10µM*,2,6%,57%,4%,-6
CC1CCCCN1CCCNC(=O)CN1C(=O)c2cccnc2Oc2ccc(Cl)cc21 (centres undefined),?,5,0%,63%,-1%,0
CCSc1nnc(N2C(=O)C(O)=C(C(=O)c3ccco3)C2c2cccc(OC)c2)s1 (centres undefined),-8%,39*,7%,?,-2%,90*
CCCCCCOC(=O)c1ccc(OC(=O)c2cccnc2)cc1,.,32*,4%,94%,2%,58*
CC(OC(=O)c1ccccc1NS(=O)(=O)c1cccc(C(F)(F)F)c1)C(=O)N(C)Cc1ccccc1 (centres undefined),?,-2,25%,10µM*,2%,-16
Cc1nc2cc3ccccc3cc2c(=O)[nH]1,.,31*,-63%,37%,-31%,46*
COc1ccccc1NC(=O)CON=C(N)CC(=O)NC1CCCCC1,?,.,.,?,6%,.
COc1cccc(C2c3[nH]c4ccccc4c3CCN2Cc2cnc(C)s2)c1OC (centres undefined),2.3µM*,-3,1%,?,0%,-2
Cc1ccc(NC(=O)N2CCc3ccccc3C2)cc1C,97%,78*,-3%,?,-4%,152*
O=C(Nc1cc(Sc2ccccn2)cc([N+](=O)[O-])c1)c1ccc([N+](=O)[O-])cc1,13µM*,1,4%,3.3µM*,1%,-6
O=C(O)/C=C\C(=O)N1Cc2cc3ccccc3nc2C1,.,.,1%,.,.,.
O=C(O)/C=C(/C(=O)O)[C@]12CCN3CC4=CCO[C@@H]5CC(=O)N[C@@H]1C5[C@H]4C[C@H]32 (some centres undefined),.,.,-5%,.,.,.
C=CCn1c(O)c2ccc(C(=O)N=NC(=O)COc3ccc(OC)cc3)cc2c1O,23%,1,10%,34%,0%,-3
O=C(COC(=O)c1cccs1)Nc1cccc(Cl)c1,3%,.,.,30%,3%,.
Nc1ccccc1C(O)(Cc1ccccc1)c1ccccc1 (centres undefined),.,-4,12%,?,-6%,-2
O=C(NCCO)c1ccc(Cl)c(Cl)c1,14%,-6,-4%,15µM*,-2%,-24
SMILES,Pf growth 48h,CHX counter,NS1 function inh,Pf growth 96h,SARS PLpro yeast,Shiga toxin inh
O=C(CCc1c[nH]c2ccccc12)NCCc1ccc(Cl)cc1,-5%,-2,-20%,?,-2%,-7
CN(CC#CC(O)(c1ccccc1)c1ccccc1)C(C)(C)C,-23%,-3,-2%,-19%,0%,-16
COC(=O)c1c(-c2c(Cl)cccc2Cl)noc1C(=O)NN,?,-2,7%,10%,0%,16
O=C(Cc1ccccc1F)Nc1ccc(SC(F)F)cc1,185%,91*,8%,55%,-4%,57*
CCc1nc(SCC(=O)NC2CC2)c2c(C)c(C)sc2n1,-5%,5,-9%,4.7µM*,-2%,-5
Cc1cc(=O)[nH]c(SCc2ccccc2)n1,12µM*,2,10%,3%,6%,0
CC(C)(C)C(=O)OCOC(=O)[C@@H]1N2C(=O)[C@@H](N=CN3CCCCCC3)[C@H]2SC1(C)C,-15%,.,.,-3%,.,.
O=C(/C=C/Nc1cccc(O)c1)c1ccccc1,328%,15,-70%,i,-16%,16
CCC(=O)Nc1nnc(SCC(=O)Nc2ccc3c(c2)OCCO3)s1,3%,8,27%,3%,1%,16
Cc1ccc(NC(=S)c2nc3ccccc3[nH]2)c(C)c1,17%,51*,-51%,-9%,-50%,97*
CN(C)C(=O)/C(=C\c1ccc(-c2cccc([N+](=O)[O-])c2)o1)NC(=O)c1ccccc1,?,-3,.,-20%,-4%,-9
O=C(/C=C/c1cn(CC(O)CN2CCOCC2)c2ccccc12)c1cccs1 (centres undefined),6.6µM*,19,-2%,?,0%,64
CC(C)N(CCC(=O)c1ccc2ccccc2c1)Cc1ccccc1,-26%,.,-34%,24%,.,.
O=C(Nc1ccc(CN2CCOCC2)cc1)c1ccc(Br)cc1,36%,17*,13%,24%,5%,31
CN1CCc2c(sc3nc(SCC(=O)N4CCCCC4)n(-c4ccccc4)c(=O)c23)C1,12µM*,9,25%,3.3µM*,-1%,-3
O=C(NC(Cc1ccccc1)C(=O)O)/C(=C\c1ccco1)NC(=O)c1ccc(Br)cc1 (centres undefined),18%,-2,17%,46%,3%,-9
Cc1cc(C)n(-c2nc(Nc3ccccc3C)nc(-n3nc(C)cc3C)n2)n1,2.3µM*,0,27%,1µM*,-4%,-11
CN1CCN(C2CC(=O)N(c3ccc4c(c3)OCCO4)C2=O)CC1 (centres undefined),.,34*,-5%,17%,0%,54
Cc1ccccc1Nc1ncnc2c1cnn2-c1ccccc1,-16%,48*,-139%,3%,-16%,70*
Cc1nnc(SCc2ccc(F)cc2)n1NC/C=C/c1ccccc1,-10%,-1,-9%,5.9µM*,18%,8
Cc1ccc2c(c1)-n1c(nc3ccc(C)cc3c1=O)C(Cc1ccc(O)cc1)NC2=O (centres undefined),.,.,.,.,7%,.
